# Screening results deposited in PubChem BioAssay by several laboratories.
# Hits are enriched below; roughly 3.5% of the tested compounds scored in any of these assays.
# Rv3671c inh: inhibits the M. tuberculosis serine protease Rv3671c; 0.048% of 320,000 active; inhibition, % at 5.96 µM; P9WHR9; in the data active means inhibition above about 38%;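 further: extracellular domain of Rv3671c used as enzyme; 0% = enzyme with DMSO and 100% = no enzyme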
# Mtb UGM inh: blocks M. tuberculosis UGM enzyme; purified UGM, fluorescence polarization probe displacement; inhibition, % at 10 µM; 0.06% of 320,000 active; AID 504406; in the data active means inhibition above about 10%, passing the limit was not always enough
# Mtb betalactam: beta-lactam sensitization of Mtb H37Rv; M. tuberculosis H37Rv growth with meropenem, percent inhibition; inhibition, % at 25 µM; 0.27% of 330,000 active; AID 434955; call rule not given here;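 further: growth measured after seven days incubation then overnight dye step; 0% = bacteria only wells and 100% = bacteria with antibiotic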
# Mtb FBA inh: inhibitors of M. tuberculosis fructose-bisphosphate aldolase | P9WQA3 | 2.3% of 360,000 active | purified M. tuberculosis FBA, fluorescence read-out | inhibition, % at 1 µM | AID 588726; in the data active means inhibition above about 27%;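 further: 0% = vehicle and 100% = reference inhibitor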
# Target sequence (P9WQA3 whole entry, looked up): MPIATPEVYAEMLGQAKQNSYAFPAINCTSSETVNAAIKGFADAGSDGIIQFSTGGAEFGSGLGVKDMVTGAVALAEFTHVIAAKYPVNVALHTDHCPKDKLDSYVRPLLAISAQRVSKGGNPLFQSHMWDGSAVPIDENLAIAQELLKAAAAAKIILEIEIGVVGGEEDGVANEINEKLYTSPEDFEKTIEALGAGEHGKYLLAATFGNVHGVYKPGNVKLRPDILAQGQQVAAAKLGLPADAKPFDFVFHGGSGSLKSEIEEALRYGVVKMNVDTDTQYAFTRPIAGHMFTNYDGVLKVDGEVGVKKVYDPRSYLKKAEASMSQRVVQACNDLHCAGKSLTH
# GDH-TPI counter: counter-screen for M. tuberculosis FBA inhibitors: GDH-TPI coupled enzymes; 1.2% of 360,000 active; GDH-TPI coupled enzyme counterscreen, NADH absorbance; inhibition, % at 4.8 µM; in the data active means inhibition above about 30%;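 further: 0% = DMSO wells and 100% = wells lacking the enzyme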
# An asterisk follows results filed as active; x = no result given; + = active, no number.
SMILES,Rv3671c inh,Mtb UGM inh,Mtb betalactam,Mtb FBA inh,GDH-TPI counter
C[C@@H]1CN[C@H](CCO)/C1=C\c1ccccc1,x,x,x,4,11
COc1cc(CCC(=O)OCC(=O)NCC2CCCCC2)cc(OC)c1OC,-2,0,6,1,0
CC1(C)CC(=O)C=C(/C=C/c2ccccc2)C1,3,-1,-2,4,49*
O=C(Nc1ccccn1)c1cc(-c2cccc(Cl)c2)nc2ccccc12,-13,3,97,-1,0
COc1ccc(C2C(C(=O)c3cccs3)=C(O)C(=O)N2c2nncs2)cc1 (configuration not stated),0,13*,-3,-2,7
N#Cc1c(-c2cccc(Br)c2)cc(-c2cccnc2)nc1N,-48,4,5,131*,16
CC(OC(=O)CSc1ccc([N+](=O)[O-])cc1)C(=O)NCc1ccccc1 (configuration not stated),-10,7,-2,7,18
CC(O)c1nc2ccc(C(=O)O)cc2[nH]1 (configuration not stated),-10,-1,2,-3,11
Cc1nc2ccccc2n(CC(=O)Nc2cc(Cl)cc(Cl)c2)c1=O,-5,1,0,7,12
CN(C)c1ccc(NC(=O)Nc2ccc3c(c2)c(=O)n(C)n3Cc2ccc(Cl)cc2)cc1,x,x,x,7,11
CCN(CC)c1ccc2c(-c3ccc(S(=O)(=O)O)cc3S(=O)(=O)[O-])c3ccc(=[N+](CC)CC)cc-3oc2c1,+,93*,-20,0,15
CN(C)/C=C/C(=O)c1ccccc1,9,-4,-2,-7,49*
CC1(C)CC(=O)C=C(Nc2ccc([N+](=O)[O-])cc2)C1,-1,0,-5,-3,47*
Cc1ccc(-c2nc3cc(NC(=O)C(C)C)ccc3o2)cc1,-2,1,48,181*,-2
C=CCSc1nnc(-c2ccccc2N=Cc2c(C)[nH]n(-c3ccccc3)c2=O)c(=O)[nH]1,1,1,62,0,43*
COc1ccc(C(=O)NCC(=O)N/N=C/C(C)=C/c2ccco2)cc1OC,-6,2,95,-2,41*
Cc1ccc(Cc2cnc(NC(=O)C3=NCCN3)s2)cc1,-7,-1,98,x,x
Cc1cc(OC(C)C(=O)NCc2ccccn2)c2c(C)c(Cc3ccccc3)c(=O)oc2c1 (configuration not stated),-4,-2,3,4,9
Cc1ccc(S(=O)(=O)NCCC(=O)Nc2ncccc2O)cc1C,7,-2,3,-1,-2
COc1ccc(-c2cc(-c3ccc(O)cc3)nc(N)c2C#N)cc1,-20,0,70,49*,4
COc1ccc(/C=N/Nc2nc3ccccc3o2)cc1O,8,1,-2,-2,28
c1ccc2c(c1)CC/C2=N/Nc1nc2ccccc2[nH]1,6,1,25,1,49*
CCOc1ccc(CCNC(=O)COC(=O)C2CC2)cc1OCC,-7,1,1,-4,6
c1ccc2sc(-c3ccc4c(c3)OCO4)nc2c1,-6,-2,-4,130*,18
Cc1c(NS(=O)(=O)c2cccc(C(=O)N3CCC(C)CC3)c2)c(=O)n(-c2ccccc2)n1C,-3,0,1,-1,-1
SMILES,Rv3671c inh,Mtb UGM inh,Mtb betalactam,Mtb FBA inh,GDH-TPI counter
CC1(C(=O)Nc2cccc3c2CCCC3)CCN1C(=O)Cc1ccccc1Cl (configuration not stated),x,x,x,-2,-5
Cn1c(N)c(C(=O)COC(=O)/C=C/c2ccc(S(=O)(=O)N3CCOCC3)cc2)c(=O)n(C)c1=O,-3,-2,-7,1,5
Cc1oc2c(CN3CCCCC3)c(O)ccc2c(=O)c1-c1ccc(Cl)cc1,6,1,5,113*,12
COc1ccc(-c2cc(C(F)(F)F)n3nc(C(=O)N4CCOCC4)nc3n2)cc1,x,x,x,0,44*
N#CC(C#N)=Cc1ccc(N2CCOCC2)cc1,5,-1,3,-7,41*
NC(=O)C1CCN(c2oc(/C=C/c3ccc(F)cc3)nc2S(=O)(=O)c2ccccc2)CC1,-4,0,4,2,18
O=C(Nc1cccc(-c2nc3cc(Cl)ccc3o2)c1)C1CCCO1 (configuration not stated),0,1,-2,8,2
CC(=O)c1ccc(N/N=C2/CCCNC2=O)cc1,-2,5,22,-2,36*
COC(=O)C1C2c3ccccc3OC1(C)N=c1s/c(=C/c3cnn(C)c3C)c(=O)n12 (configuration not stated),-2,0,99,0,20
Cc1cccc(C(=O)NCC(=O)N2CCCCCCC2)c1,5,0,0,-2,10
N#Cc1c(NC(=O)c2ccc(-c3ccccc3[N+](=O)[O-])o2)sc2c1CCCC2,-18,1,-2,-10,32*
COc1ccc(OC)c(-c2cc(-c3cccnc3)nc(N)c2C#N)c1,-8,0,1,0,28
CN(C)CCNC(=O)c1cccc(-c2cnc3c(NC=O)cc(-c4cc(F)c(F)c(F)c4)cn23)c1,x,x,x,1,9
CN(Cc1ccccc1F)C(=O)c1ccc2c(=O)n3c(nc2c1)CCC3,-2,5,-12,-1,-5
CCC(=O)c1ccc(OC(=O)N2CCOCC2)cc1,0,0,-1,-2,-21
CCOC(=O)c1ccc(NC(=S)N2CCN(CCO)CC2)cc1,4,3,-5,0,3
Cc1nn(-c2ccccc2)c2sc(C(=O)N(CC(=O)NC3CCCC3)Cc3ccco3)cc12,x,x,x,6,14
Cc1cccc(N2C(=O)c3cccc4c(N)ccc(c34)C2=O)c1,11,39*,-1,-11,-10
C/C(=N\Nc1nccnc1Cl)c1ccc(O)c(C)c1,9,0,0,2,44*
Oc1ccc(/C=N/Nc2nccnc2Cl)cc1,-5,3,-6,0,27
CCNC(=O)Nc1ccc2c(c1)c(=O)n(C)n2CC=C(C)C,x,x,x,173*,4
CC(=O)c1cccc(NC(=O)c2ccc([N+](=O)[O-])o2)c1,-2,1,100,0,46*
Cc1nc2cc(C(=O)O)ccc2s1,4,-1,6,-3,8
Cc1cc(=O)oc2cc(OC(C)C(=O)NCC3CCC(C(=O)O)CC3)ccc12 (configuration not stated),0,1,-3,28*,18
COc1ccc(OC)c(NC(=O)CCN2CCN(CCO)CC2)c1,8,0,-15,3,3
SMILES,Rv3671c inh,Mtb UGM inh,Mtb betalactam,Mtb FBA inh,GDH-TPI counter
Cc1ccc(N/N=C/c2c(C)c(C#N)c(=O)n(C)c2O)cc1C,x,x,x,-3,32*
CCOc1ccccc1NC(=S)N1CCN(c2ccccc2F)CC1,x,4,-6,1,-3
COc1ccc2cc3cc(C(=O)NCc4ccco4)oc3nc2c1,-15,1,55,140*,20
CCc1cc2c(=O)c(Oc3ccccc3)c(C)oc2cc1O,7,-1,6,186*,18
Cc1c(CC(=O)NCC(=O)O)c(=O)oc2cc3c(cc12)CCC(C)(C)O3,-9,1,-7,+,30
COc1ccc(C=CC(=O)c2ccc3cc(OC)c(OC)cc3c2)cc1OC,x,x,x,-4,31*
COc1ccc(-c2ccc(CN3C(C(C)C)C(=O)N(Cc4cn(Cc5ccco5)nn4)CCS3(=O)=O)cc2)cc1OC (configuration not stated),x,x,x,1,-7
Cc1ccc(CN(C)C2CCN(C)CC2)cc1,-6,1,-2,2,-6
